The whole screen tested about 2,300 compounds, of which about 550 (24%) were called active. No rule for the calls is given here. Not all results are given here. Potency and affinity values are given separately.
Test: Vero E6 cell cytotoxicity, dose response, cytotoxicity control for non-replicating M. tuberculosis project, secondary assay (AID 492998);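 also: 100% = vehicle-treated cells and 0% = background wells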
Settings: series mostly up to 20 µM; viability: at the top concentration

| SMILES | viability |
| --- | --- |
| Cc1cccc(CSc2nnc(-c3ccco3)o2)c1 | 99.6% (inactive) |
| CC(C)(C)c1ccc(OCCCC(=O)NC2=NCCS2)cc1 | 86% (inactive) |
| Cc1ccc(NC(=O)COc2ccccc2)cc1Cl | 101% (inactive) |
| O=C(NCCC1=CCCCC1)c1coc(=O)c(Br)c1 | 106% (inactive) |
| O=C(COC(=O)c1ccc(Br)o1)Nc1ncc([N+](=O)[O-])s1 | 105% (inactive) |
| COC(=O)c1ccc(COC(=O)CCS(=O)(=O)c2ccc(C)cc2)cc1 | 99.5% (inactive) |
| CCOC(=O)CC(=O)Nc1ccc(C(=O)OCC)cc1 | 107% (inactive) |
| C=CCc1ccc2oc(C(=O)OCC)cc(=O)c2c1O | 93.4% (inactive) |
| CCNC(=O)NC(=O)C(C)OC(=O)CCCSc1nc2ccccc2s1 (stereo unspecified) | 99% (inactive) |
| Cc1cccc(C)c1NC(=O)COC(=O)CCc1c[nH]c2ccccc12 | 103% (inactive) |
| O=S1(=O)N=C(N/N=C/C=C/c2ccccc2)c2ccccc21 | 82.8% (inactive) |
| COCCn1c(C)cc(C(=O)COC(=O)c2ccc([N+](=O)[O-])o2)c1C | 82% (inactive) |
| Cc1ccc(NC(=O)c2noc(C(C)C)c2[N+](=O)[O-])cc1 | 90.1% (inactive) |
| O=C(Nc1ccc([N+](=O)[O-])cc1)c1ccc(Cn2cc([N+](=O)[O-])cn2)cc1 | 82.7% (inactive) |
| Cc1cc(C(=O)N/N=C/c2ccc([N+](=O)[O-])o2)c(C)o1 | 79.9% (inactive) |
| O=C(Nc1ccccc1F)c1ccc(CSc2ccccc2)o1 | 96.3% (inactive) |
| Cc1cc(C)c(C(=O)COC(=O)c2ccc([N+](=O)[O-])o2)cc1C | 104% (inactive) |
| Cc1[nH]c2ccccc2c1C(=O)C(C)OC(=O)c1ccc([N+](=O)[O-])o1 (stereo unspecified) | 80.2% (inactive) |
| CCCCC1CCC(C(=O)Nc2ccc(S(=O)(=O)Nc3nccs3)cc2)CC1 (stereo unspecified) | 101% (inactive) |
| CCCOC(=O)c1ccc(NC(=O)c2ccccc2OC)cc1 | 97.1% (inactive) |
| CCOC(=O)C1CCN(Cc2ccc(-c3ccccc3)cc2)CC1 | 116% (inactive) |
| OC(C#CCN1CCOCC1)c1cccs1 (stereo unspecified) | 97.2% (inactive) |

| SMILES | viability |
| --- | --- |
| C=CCNc1nnc(Sc2ncccc2[N+](=O)[O-])s1 | 88.3% (inactive) |
| S=C1CN=C(c2ccccc2)c2cc(Cl)ccc2N1 | 106% (inactive) |
| CC(C)Oc1ccc(C(=O)CCN2CCCCC2)cc1 | 88.4% (inactive) |
| Cc1ccc(CCC(=O)Nc2cc(Cl)ccc2Cl)o1 | 95.9% (inactive) |
| CCOc1ccc(CC(=O)N2N=C(C)CC2(O)C(F)(F)F)cc1 (stereo unspecified) | 94.2% (inactive) |
| O=C(c1ccc([N+](=O)[O-])o1)N1CCN(Cc2ccccc2)CC1 | 89.4% (inactive) |
| CCn1nnc(NC(=O)c2ccc(-c3ccc(Cl)cc3)o2)n1 | 96.3% (inactive) |
| CCn1nnc(NC(=O)COc2ccc(C3CCCCC3)cc2)n1 | 98.9% (inactive) |
| O=C(NCc1ccc(F)cc1)c1ccc(Br)o1 | 95.5% (inactive) |
| Cc1ccc(OCC(=O)N/N=C/c2ccc([N+](=O)[O-])o2)cc1 | 94.7% (inactive) |
| O=C(NCCC1=CCCCC1)c1ccc(F)cc1 | 102% (inactive) |
| O=C(CCC1CCCC1)Nc1ccc(Br)cn1 | 80.5% (inactive) |
| O=C(c1cc(F)ccc1F)C1CCCN(Cc2ccc3nonc3c2)C1 (stereo unspecified) | 85% (inactive) |
| CC(C)Cn1c(N)c(C(=O)COC(=O)c2cnc(Cl)c(Cl)c2)c(=O)n(C)c1=O | 92.2% (inactive) |
| COc1cc(N=c2ssnc2Cl)cc(OC)c1 | 101% (inactive) |
| CCOC(=O)COc1ccc2c(=O)cc(-c3ccccc3)oc2c1 | 111% (inactive) |
| COC(=O)C(C)Oc1ccc2cc(-c3ccccc3)c(=O)oc2c1 (stereo unspecified) | 109% (inactive) |
| Cc1ccccc1OCC(=O)OCC(=O)c1ccc[nH]1 | 101% (inactive) |
| Cc1ccc(-c2nnc(-c3cccs3)o2)cc1 | 95.6% (inactive) |
| COc1cccc(OCc2nnc(-c3cccs3)o2)c1 | 108% (inactive) |
| Fc1ccc(-c2nnc(-c3ccc(F)cc3)o2)cc1 | 97.5% (inactive) |
| Fc1ccc(-c2nnc(CSc3nnc(-c4cccs4)o3)o2)cc1 | 100% (inactive) |

| SMILES | viability |
| --- | --- |
| Cc1cc(C(=O)N/N=C/c2ccc(OC(=O)c3ccccc3Br)cc2)n[nH]1 | 92.3% (inactive) |
| Oc1oc(-c2ccco2)nc1C=Nc1cccc(Cl)c1 | 93.7% (inactive) |
| CCc1cc(C(c2ccncc2)N2CCN(C)CC2)c(NC(=O)c2ccccc2)s1 (stereo unspecified) | 101% (inactive) |
| CCOC(=O)C1(CC2CCCCO2)CCN(Cc2nccn2-c2ccc(OC)cc2)CC1 (stereo unspecified) | 106% (inactive) |
| COC12C(COC(N)=O)C3=C(C(=O)C(C)=C(N)C3=O)N1CC1C2N1C (stereo unspecified) | 79.6% (inactive) |
| c1ccc(C2=Nc3ccccc3OC2)cc1 | 98.2% (inactive) |
| Cc1cc2nc(/N=C(\N)NC(=O)C(C)C)nc(C)c2cc1C | 83.2% (inactive) |
| Cc1ccc2nc(CCc3nc4ccc(C)cc4[nH]3)[nH]c2c1 | 90.6% (inactive) |
| CC(C)OC(=O)CCCCCN1C(=O)CSC1=S | 76.9% (inactive) |
| O=C(Nc1ccccn1)c1ccc(C(=O)c2ccccc2)cc1 | 95.9% (inactive) |
| CCCCNC(=O)COC(=O)c1cc(Br)ccc1Cl | 99.6% (inactive) |
| Cc1[nH]n2c(=O)c3c(nc2c1-c1ccccc1)CCCC3 | 75.9% (inactive) |
| CCOC(=O)COc1ccc2c(c1)C(=O)CC1(CCCCC1)O2 | 97.1% (inactive) |
| O=C(COc1ccc(Cl)cc1)Nc1ccccc1Cl | 102% (inactive) |
| CC1=NN(C(=O)COc2ccccc2C)C(O)(c2ccc(Cl)cc2)C1 (stereo unspecified) | 94.2% (inactive) |
| Cc1cc(Cl)ccc1NNC(=O)c1c(C)noc1C | 103% (inactive) |
| COc1cccc(OCCNC(=O)c2cc([N+](=O)[O-])cc([N+](=O)[O-])c2)c1 | 107% (inactive) |
| O=C(Oc1cccc2cccnc12)c1cccc([N+](=O)[O-])c1 | 101% (inactive) |
| Cc1ccc(CSCCNC(=O)c2cccc([N+](=O)[O-])c2)cc1 | 100% (inactive) |
| COc1ccc(C(=O)NN/C(C)=C/C(=O)c2ccccc2)cc1 | 103% (inactive) |
| O=C(N/N=C/c1ccccn1)c1cccc([N+](=O)[O-])c1 | 108% (inactive) |
| O=C(N/N=C/C=C/c1cccc([N+](=O)[O-])c1)c1ccncc1 | 102% (inactive) |

| SMILES | viability |
| --- | --- |
| O=C(c1ccco1)N1CCN(c2ccc(F)cc2)CC1 | 96.9% (inactive) |
| CCOC(=O)C(=O)Cc1nc2ccccc2s1 | 89.4% (inactive) |
| C=C1CCC[C@]2(C)C[C@H]3OC(=O)C(CNC(C)CCCC(C)C)[C@H]3CC12 (stereo partly specified) | 97.1% (inactive) |
| COc1ccc([C@@]2(O)c3c(ccc(CC=C(C)C)c3O)NC(=O)[C@@H]2OC)cc1 | 106% (inactive) |
| COc1ccccc1C(c1nnnn1Cc1ccccc1)N1CCC(C(N)=O)CC1 (stereo unspecified) | 102% (inactive) |
| Cc1ccc(-c2nnc(SCC#CCOC(=O)c3ccco3)o2)cc1 | 93.2% (inactive) |
| O=C(Cc1ccc(F)cc1)Nc1ccc(Cl)cn1 | 103% (inactive) |
| O=C1N(c2ccc3c(c2)OCCO3)C(c2ccccc2)C1(F)F (stereo unspecified) | 104% (inactive) |
| CCCCNC(=O)Cc1ccc(C)cc1 | 102% (inactive) |
| O=C(N/N=C\c1ccc([N+](=O)[O-])o1)C1COc2ccccc2O1 (stereo unspecified) | 77.2% (inactive) |
| O=C(Nc1cccc(Cl)c1)C1COc2ccccc2O1 (stereo unspecified) | 109% (inactive) |
| Cn1cccc1/C=N\NC(=O)C1COc2ccccc2O1 (stereo unspecified) | 105% (inactive) |
| O=C(Nc1ccc([N+](=O)[O-])cc1)C1COc2ccccc2O1 (stereo unspecified) | 103% (inactive) |
| CC(C)NC(=O)C1COc2ccccc2O1 (stereo unspecified) | 94.9% (inactive) |
| CC(C)(C)c1ccc2c(c1)OC(C(=O)N/N=C\c1ccccn1)CO2 (stereo unspecified) | 109% (inactive) |
| Clc1ccc(CN2C3=NCCCN3c3ccccc32)cc1 | 81.8% (inactive) |
| C#CCOc1coc(COC(=O)c2ccccc2)cc1=O | 103% (inactive) |
| Cc1ccc(C(C)NC(=O)c2cc3ccccc3oc2=O)cc1C (stereo unspecified) | 94.6% (inactive) |
| COC(=O)C1=C(C)N(Cc2ccccc2)C(=NCc2ccccc2)N[C@H]1c1cccc(F)c1 | 77.2% (inactive) |
| CC(OC(=O)c1ccc2c(=O)n3c(nc2c1)CCCCC3)C(=O)Nc1ccc(Cl)cn1 (stereo unspecified) | 92% (inactive) |
| CCOC(=O)Cn1cc(C#N)c2ccccc21 | 103% (inactive) |
| O=C(NCc1nnc(SC/C=C/c2ccccc2)o1)c1ccco1 | 95.6% (inactive) |

| SMILES | viability |
| --- | --- |
| CCCC(C)C(=O)Nc1ccc(Cl)cn1 (stereo unspecified) | 101% (inactive) |
| CC(C)(C)OC(=O)NCCc1nnc(S(=O)(=O)Cc2ccc(Cl)cc2Cl)o1 | 103% (inactive) |
| O=C(Nc1ccc(-c2nc3ccccc3c(=O)o2)cc1)c1ccco1 | 104% (inactive) |
| O=C(Nc1nc2ccccc2n1CCN1CCCC1)C1CCCCC1 | 97.2% (inactive) |
| CCOC(=O)c1csc(COc2ccccc2Cl)n1 | 105% (inactive) |
| Nc1nc2ccccc2n1CCOc1ccc(Br)cc1 | 81.7% (inactive) |
| Cn1c(CNc2ccccc2O)nc2ccccc21 | 72.9% (inactive) |
| Nc1nc2ccccc2n1CCOc1ccccc1Cl | 73.6% (inactive) |
| O=C(COC(=O)c1cccs1)NCCC1=CCCCC1 | 97.1% (inactive) |
| O=C(OCC(=O)N1CCc2ccccc21)c1ccc([N+](=O)[O-])cc1 | 98.4% (inactive) |
| CN(C)CCN1C(=O)c2oc3ccccc3c(=O)c2C1c1cccc(Br)c1 (stereo unspecified) | 102% (inactive) |
| COC(=O)COc1cccc(NC(=O)COc2ccccc2)c1 | 101% (inactive) |
| COc1ccc(OC(=O)c2cc3ccccc3o2)cc1 | 98.2% (inactive) |
| CC(=O)c1ccc(OCC(=O)Nc2ccc3c(c2)CCC3)cc1 | 100% (inactive) |
| CC(=O)c1ccc(NC(=O)CCc2ccc(C)o2)cc1 | 102% (inactive) |
| CC1=NN(C(=O)c2ccccc2F)C(O)(c2ccc(Cl)cc2)C1 (stereo unspecified) | 109% (inactive) |
| Clc1cccc(/C=N\Nc2nccs2)c1 | 86% (inactive) |
| Cc1ccc(OCC(=O)OCc2c(C)noc2C)cc1C | 95.7% (inactive) |
| CCOC(=O)CN1NC2(CCCC(C)C2)NC1=S (stereo unspecified) | 98.1% (inactive) |
| Clc1c(OCCCn2ccnc2)ccc2ccccc12 | 71.7% (inactive) |
| Cc1cccnc1NC(=O)c1c(O)c2ccccc2n(C)c1=O | 88.2% (inactive) |
| CCn1c(=O)c(C(=O)Nc2ncccc2C)c(O)c2ccccc21 | 76.2% (inactive) |

| SMILES | viability |
| --- | --- |
| Cn1c(=O)c(Oc2ccc(Cl)cc2)c(O)c2ccccc21 | 101% (inactive) |
| C=CCn1c(=O)c(C(=O)Nc2cccnc2)c(O)c2ccccc21 | 95.6% (inactive) |
| COc1ccc(C(O)CNc2ccc(C)cc2)cc1 (stereo unspecified) | 89.1% (inactive) |
| COc1ccc(NC(=O)c2nc3ccccc3s2)cc1 | 89.6% (inactive) |
| CC(C)c1cc(C(=O)N/N=C/C=C/c2ccccc2)n[nH]1 | 109% (inactive) |
| O=C(COc1ccccc1)Nc1ccc(Cl)cn1 | 96.7% (inactive) |
| O=C(NCc1ccccc1CN1CCCC1)c1cc2ccccc2o1 | 96.9% (inactive) |
| O=Cc1ccnc(-c2ccc(OC(=O)c3ccco3)cc2)n1 | 95.5% (inactive) |
| CCC1CCc2sc(C(=O)NCC3CCCO3)cc2C1 (stereo unspecified) | 85.2% (inactive) |
| CCOc1cc(C=O)cc(N=Nc2cccc([N+](=O)[O-])c2)c1O | 90.5% (inactive) |
| O=C(COc1ccc2ccccc2c1Br)N1CCCC1 | 94.6% (inactive) |
| CCCn1c(=O)c(C(=O)N/N=C/c2ccccc2F)c(O)c2ccccc21 | 86.1% (inactive) |
| Nc1nonc1C(=O)N/N=C/c1ccc([N+](=O)[O-])o1 | 100% (inactive) |
| CC1=NN(C(=O)c2ccoc2C)C(O)(C(F)(F)F)C1 (stereo unspecified) | 82.2% (inactive) |
| COC(=O)C(O)(c1ccc(NC(=S)NC(=O)c2ccccc2)cc1)C(F)(F)F (stereo unspecified) | 101% (inactive) |
| CCOC(=O)Nc1ccc2c(c1)N(C(=O)CCCl)c1ccccc1[S@]2=O | 88.5% (inactive) |
| C=CCn1c(O)c(C(C)=Nc2ccc(C(=O)OCC)cc2)c(=O)[nH]c1=O | 105% (inactive) |
| CCCCNC(=O)Nc1nnc(-c2ccc(Cl)cc2)o1 | 93.9% (inactive) |
| CCOC(=O)c1ccc(NC2OC(=O)c3ccccc32)cc1 (stereo unspecified) | 93.6% (inactive) |
| C=CCN=C1SC(CC)C(=O)N1S(=O)(=O)c1ccc(C)cc1 (stereo unspecified) | 102% (inactive) |
| Cc1ccc(C(=O)CCC2CCCC2=O)cc1 (stereo unspecified) | 88.2% (inactive) |
